Bioassay records as filed in PubChem.
This is a sample that favours compounds with a hit; in the whole collection about 2.4% have one here.
TMEM16A inh: inhibitors of mouse TMEM16A calcium-activated chloride channel; AID 588511; Q8BHY3; HEK293 TMEM16A/YFP iodide influx fluorescence, ionomycin; 1.2% of 310,000 active; normalized B-score (activity score, 25-100; higher = stronger inhibition) at 10 µM;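 active means ratio plate-corrected score three or more library SD toward inhibition, starting fluorescence score within five deviations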;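 further: score derived from kinetic fluorescence span divided by baseline fluorescence per well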
Target sequence (Q8BHY3 whole entry, looked up): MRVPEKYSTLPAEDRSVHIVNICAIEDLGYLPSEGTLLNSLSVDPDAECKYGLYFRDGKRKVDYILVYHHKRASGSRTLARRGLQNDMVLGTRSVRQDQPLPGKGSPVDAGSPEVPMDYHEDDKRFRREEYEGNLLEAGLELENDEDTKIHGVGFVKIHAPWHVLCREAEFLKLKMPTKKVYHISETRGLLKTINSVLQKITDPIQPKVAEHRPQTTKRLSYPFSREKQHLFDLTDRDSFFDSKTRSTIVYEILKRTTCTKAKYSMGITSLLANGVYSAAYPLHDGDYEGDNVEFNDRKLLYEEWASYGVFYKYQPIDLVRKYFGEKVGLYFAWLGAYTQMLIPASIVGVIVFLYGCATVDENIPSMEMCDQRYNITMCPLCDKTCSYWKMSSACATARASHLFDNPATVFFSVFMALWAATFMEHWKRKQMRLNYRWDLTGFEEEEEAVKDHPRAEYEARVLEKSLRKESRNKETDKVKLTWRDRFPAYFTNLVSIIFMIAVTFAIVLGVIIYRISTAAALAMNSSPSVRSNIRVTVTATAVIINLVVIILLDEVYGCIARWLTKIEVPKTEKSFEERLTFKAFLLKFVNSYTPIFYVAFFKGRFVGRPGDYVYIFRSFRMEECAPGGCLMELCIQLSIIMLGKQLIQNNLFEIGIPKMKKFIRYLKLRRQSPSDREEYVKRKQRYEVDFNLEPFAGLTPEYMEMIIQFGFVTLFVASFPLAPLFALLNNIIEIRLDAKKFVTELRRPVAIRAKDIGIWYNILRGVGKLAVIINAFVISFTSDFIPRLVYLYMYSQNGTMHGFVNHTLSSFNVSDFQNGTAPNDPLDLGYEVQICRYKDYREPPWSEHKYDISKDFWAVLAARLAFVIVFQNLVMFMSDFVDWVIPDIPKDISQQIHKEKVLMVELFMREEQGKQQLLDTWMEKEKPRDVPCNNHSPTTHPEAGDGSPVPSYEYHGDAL
Cardiac RTF inh: cardiac RTF calcium desensitization; 0.12% of 340,000 active; inhibition, % at 7.15 µM; P19429+P45379; AID 493244; IANBD-labeled cardiac RTF, Ca2+ fluorescence;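 active means inhibition above the mean inhibition of all tested compounds plus 3 SD, cut at about 17% in these data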;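 further: assay run at fixed EC70 calcium of 1.6 mM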
CRFBP-R2 agonist: CRF-BP/CRF-R2 complex agonism; HEK293 CRF-R2/CRF-BP, calcium dye fluorescence (FLIPR); percent of saturating CRF peptide response; activation, % at 13.2 µM; 0.46% of 350,000 active;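 active means activation of at least 50%, plus an integration ratio under a set limit after plate pattern correction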
cardiac RTF act: cardiac RTF calcium sensitization. IANBD-labeled TnC RTF fluorescence at EC20 calcium; 0% EC20 calcium, 100% full calcium. 0.24% of 340,000 active. AID 493008. activation, % at 7.2 µM. P19429+P45379;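 active means activation above the mean over all tested compounds plus 3 SD, cut at about 30% in these data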;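 further: rise in fluorescence read as greater calcium sensitivity of cardiac thin filaments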
ANO1 activ: activates or potentiates the mouse TMEM16A chloride channel; Q8BHY3; HEK293 TMEM16A/YFP-H148Q/I152L, iodide quench fluorescence; active compounds read low; B-score at 10 µM; 0.3% of 340,000 active; AID 623877;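 active means fluorescence-ratio B-score plate-corrected deviation score at least 3 library SD below zero, with starting fluorescence score within 5 deviations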;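 further: channel opened by trigger with iodide after compound preincubation; score built on the fluorescence ratio of max minus min over baseline; more negative score means more quench and so TMEM16A activation or potentiation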
CRFR2-BP antag: CRF-BP/CRF-R2 complex antagonism; AID 588475; inhibition, % at 11.8 µM; 0.59% of 350,000 active; HEK293 CRF-R2/CRF-BP, CRF-induced calcium fluorescence;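 active means inhibition of the ligand-induced calcium signal above about 50% at the single tested concentration, limit read from the data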
Numbers stand for hits; ! = repeats disagree.

For CCOC(=O)Cc1csc(NC(=O)COc2ccc(N(C)S(=O)(=O)c3cccs3)cc2)n1 the results were TMEM16A inh 100, Cardiac RTF inh inactive, CRFBP-R2 agonist inactive, cardiac RTF act inactive, ANO1 activ inactive and CRFR2-BP antag inactive.
Cc1ccc(C)c(OCCC(=O)NCCc2ccc(S(N)(=O)=O)cc2)c1 was read as TMEM16A inh inactive, Cardiac RTF inh inactive, CRFBP-R2 agonist inactive, cardiac RTF act inactive, ANO1 activ inactive and CRFR2-BP antag inactive.
Screening O=C1c2ccc([N+](=O)[O-])cc2C(=O)N1c1ccc(Cl)cn1 returned TMEM16A inh inactive, Cardiac RTF inh inactive, CRFBP-R2 agonist inactive, cardiac RTF act inactive, ANO1 activ inactive and CRFR2-BP antag inactive.
Screening NS(=O)(=O)c1ccc(NC(=O)c2cc(Cl)ccc2Cl)cc1 returned TMEM16A inh inactive, Cardiac RTF inh inactive, CRFBP-R2 agonist inactive, cardiac RTF act inactive, ANO1 activ -5.5 and CRFR2-BP antag inactive.
`Cc1ccccc1C(=O)N(Cc1nc2ccccc2c(=O)[nH]1)C1CCCC1` gave TMEM16A inh inactive, Cardiac RTF inh inactive, CRFBP-R2 agonist inactive, cardiac RTF act inactive, ANO1 activ inactive and CRFR2-BP antag inactive.
Screening CN(C(=O)COC(=O)c1cc([N+](=O)[O-])ccc1Cl)c1ccccc1 returned TMEM16A inh inactive, Cardiac RTF inh inactive, CRFBP-R2 agonist inactive, cardiac RTF act inactive, ANO1 activ inactive and CRFR2-BP antag inactive.
`Cc1nnc(SCc2cccc([N+](=O)[O-])c2)[nH]c1=O` gave TMEM16A inh inactive, Cardiac RTF inh inactive, CRFBP-R2 agonist inactive, cardiac RTF act inactive, ANO1 activ inactive and CRFR2-BP antag inactive.
For Cn1cc(/C=C2\SC(=S)N(NC(=O)c3ccccc3Cl)C2=O)c2ccccc21 the results were TMEM16A inh inactive, Cardiac RTF inh inactive, CRFBP-R2 agonist 70, cardiac RTF act 74, ANO1 activ inactive and CRFR2-BP antag inactive.
`O=C(O)CCC1c2cc3c4cc2OC2Oc5cc6c(cc51)C(CCC(=O)O)c1cc5c7cc1OC(O6)c1cc6cc(c1)Oc1cc(cc(C(=O)O)c1)Oc1cc8cc(c1)C(Oc1cc(c(cc1C5CCC(=O)O)C3CCC(=O)O)OC(O4)c1cc(cc(c1)Oc1cc(cc(C(=O)O)c1)O8)Oc1cc(cc(C(=O)O)c1)Oc1cc(cc2c1)Oc1cc(cc(C(=O)O)c1)O6)O7` (stereo not drawn) gave TMEM16A inh 25.
`O=c1[nH]c2cc3c(cc2cc1C(c1nnnn1C1CCCC1)N1CCCc2ccccc21)OCCO3` (stereo not drawn) gave Cardiac RTF inh inactive, CRFBP-R2 agonist 57, cardiac RTF act inactive, ANO1 activ inactive and CRFR2-BP antag inactive.
CCOC(=O)C1CCCN(c2nc(C)nc3c2oc2ccccc23)C1 (stereo not drawn) was read as TMEM16A inh 25, Cardiac RTF inh inactive, CRFBP-R2 agonist inactive, cardiac RTF act inactive, ANO1 activ inactive and CRFR2-BP antag inactive.
For Cc1nc2c(c(=O)c3ccccc3n2C)c(=O)n1C1CCCCCC1 the results were TMEM16A inh inactive, Cardiac RTF inh inactive, CRFBP-R2 agonist 51, cardiac RTF act inactive, ANO1 activ inactive and CRFR2-BP antag inactive.
Cc1nc2c(s1)sc1ccccc12 was read as TMEM16A inh inactive, Cardiac RTF inh inactive, CRFBP-R2 agonist inactive, cardiac RTF act inactive, ANO1 activ inactive and CRFR2-BP antag 51.
For CCCCNC(=O)c1ccc(NC(=O)CC2SC(N3CCCC3)=NC2=O)cc1 (stereo not drawn) the results were Cardiac RTF inh inactive, CRFBP-R2 agonist inactive, cardiac RTF act inactive, ANO1 activ -26 and CRFR2-BP antag inactive.
For CC[C@H](C)[C@@H](C(=O)NCCCCCCCCCCC(=O)N1CCN(C(=O)OC(C)(C)C)CC1)n1cc(CCCCCNC(=O)OC(C)(C)C)nn1 the results were TMEM16A inh 25, Cardiac RTF inh inactive, CRFBP-R2 agonist inactive, cardiac RTF act inactive, ANO1 activ inactive and CRFR2-BP antag inactive.
O=C(NCc1ccccc1Br)c1cccc2c1C(=O)c1ccc(-c3ccc(OC(F)(F)F)cc3)cc1S2(=O)=O was read as Cardiac RTF inh inactive, CRFBP-R2 agonist inactive, cardiac RTF act inactive, ANO1 activ inactive and CRFR2-BP antag inactive.
Screening O=C(NN1C(=O)/C(=C\c2ccc(O)c([N+](=O)[O-])c2)SC1=S)c1ccccc1Cl returned TMEM16A inh inactive, Cardiac RTF inh inactive, CRFBP-R2 agonist inactive, cardiac RTF act inactive, ANO1 activ -5.5 and CRFR2-BP antag inactive.
For CC(=O)NC1=NN(C(C)=O)C(C)(c2ccccn2)S1 (stereo not drawn) the results were TMEM16A inh inactive, Cardiac RTF inh inactive, CRFBP-R2 agonist inactive, cardiac RTF act inactive, ANO1 activ inactive and CRFR2-BP antag 52.
`CCOC(=O)C1=C(O)c2ccccc2C(=O)/C1=C\c1ccc(C)cc1` gave TMEM16A inh inactive, Cardiac RTF inh inactive, CRFBP-R2 agonist 111, cardiac RTF act inactive, ANO1 activ inactive and CRFR2-BP antag inactive.
Screening O=C(Nc1ncc(Br)s1)C(Cc1ccccc1)n1cccc1 (stereo not drawn) returned TMEM16A inh 100, Cardiac RTF inh inactive, CRFBP-R2 agonist inactive, cardiac RTF act inactive, ANO1 activ inactive and CRFR2-BP antag inactive.
Screening CCN1/C(=C/c2ccc3cc(C)cc(C)c3[n+]2CC)Sc2cc(C)ccc21 returned Cardiac RTF inh inactive, CRFBP-R2 agonist 182, cardiac RTF act 66, ANO1 activ inactive and CRFR2-BP antag inactive.
`COCCCNC(=O)CCC(=O)Nc1ccc2nc(N3CCOCC3)cc(C)c2c1` gave TMEM16A inh inactive, Cardiac RTF inh inactive, CRFBP-R2 agonist inactive, cardiac RTF act inactive, ANO1 activ inactive and CRFR2-BP antag inactive.
O=C(NCc1ccccn1)C(=O)NCC1OCCN1S(=O)(=O)c1ccc(F)cc1 (stereo not drawn) was read as TMEM16A inh inactive, Cardiac RTF inh inactive, CRFBP-R2 agonist inactive, cardiac RTF act inactive, ANO1 activ inactive and CRFR2-BP antag inactive.
`N=c1c2c(-c3ccccc3)c(-c3ccccc3)n(Cc3ccccc3)c2ncn1CCCn1ccnc1` gave TMEM16A inh inactive, Cardiac RTF inh inactive, CRFBP-R2 agonist inactive, cardiac RTF act inactive, ANO1 activ inactive and CRFR2-BP antag inactive.
Screening CCCCn1c(N)c(N(Cc2ccccc2OC)C(=O)c2c(CC)noc2C)c(=O)[nH]c1=O returned TMEM16A inh inactive, Cardiac RTF inh inactive, CRFBP-R2 agonist inactive, cardiac RTF act inactive, ANO1 activ inactive and CRFR2-BP antag 78.
Screening Cc1cccc(CCN2C(Nc3ccccc3)=NC[C@@H]2CC(C)C)c1 returned TMEM16A inh inactive, Cardiac RTF inh inactive, CRFBP-R2 agonist 111, cardiac RTF act inactive, ANO1 activ -6.1 and CRFR2-BP antag inactive.
For CNC(=O)c1cc(NC(=O)N(CCC#N)CCN(C(=O)NC(Cc2ccccc2)C(=O)NC(CC(C)C)C(=O)NC)c2ccccc2)ccc1OC (stereo not drawn) the results were Cardiac RTF inh inactive, CRFBP-R2 agonist inactive, cardiac RTF act inactive, ANO1 activ inactive and CRFR2-BP antag inactive.
For CS(=O)(=O)c1ccc(Cl)c(NC(=O)CCN2C(=O)NC3(CCCC3)C2=O)c1 the results were Cardiac RTF inh inactive, CRFBP-R2 agonist inactive, cardiac RTF act inactive, ANO1 activ inactive and CRFR2-BP antag inactive.
For CC(=O)NC(Cc1cccc(C)c1)C(=O)NC1CCN(c2ncccc2[N+](=O)[O-])CC1 (stereo not drawn) the results were TMEM16A inh inactive, Cardiac RTF inh inactive, CRFBP-R2 agonist inactive, cardiac RTF act inactive, ANO1 activ inactive and CRFR2-BP antag 56.7.
CCN1C(=O)C(=O)N(Cc2ccc(OC)c(F)c2)C1=O was read as TMEM16A inh inactive, Cardiac RTF inh inactive, CRFBP-R2 agonist inactive, cardiac RTF act inactive, ANO1 activ inactive and CRFR2-BP antag 84.2.
